# Laboratory results published in ChEMBL document CHEMBL3433997, “St. Jude Leishmania screening dataset” (2016).
# Columns and labels:
# Format in all cases: functional
# [1] = target: Solute carrier family 2, facilitated glucose transporter member 1 (Homo sapiens) (UniProt P11166); assay: ST_JUDE_LEISH: Cytotoxicity at 2uM final concentration against transgenic Leishmania Mexicana promastigotes LmGLUT1 that are glucose transport deficient and complemented with the human glucose transporter GLUT1. Activity is measured by DNA content using SYBR green in vitro
# [2] = target: Hexose transporter 1 (Plasmodium falciparum) (UniProt O97467); assay: ST_JUDE_LEISH: Cytotoxicity at 2uM final concentration against transgenic Leishmania Mexicana promastigotes LmPfHT that are glucose transport deficient and complemented with the Plasmodium falciparum hexose transporter. Activity is measured by DNA content using SYBR green in vitro
# [3] = target: Glucose transporter (Leishmania mexicana) (UniProt O61059); assay: ST_JUDE_LEISH: Cytotoxicity at 2uM final concentration against transgenic Leishmania Mexicana promastigotes LmGT2 that are glucose transport deficient and complemented with the L. Mexicana glucose transporter 2. Activity is measured by DNA content using SYBR green in vitro
# Solute carrier family 2, facilitated glucose transporter member 1 (Homo sapiens), sequence (P11166 whole entry): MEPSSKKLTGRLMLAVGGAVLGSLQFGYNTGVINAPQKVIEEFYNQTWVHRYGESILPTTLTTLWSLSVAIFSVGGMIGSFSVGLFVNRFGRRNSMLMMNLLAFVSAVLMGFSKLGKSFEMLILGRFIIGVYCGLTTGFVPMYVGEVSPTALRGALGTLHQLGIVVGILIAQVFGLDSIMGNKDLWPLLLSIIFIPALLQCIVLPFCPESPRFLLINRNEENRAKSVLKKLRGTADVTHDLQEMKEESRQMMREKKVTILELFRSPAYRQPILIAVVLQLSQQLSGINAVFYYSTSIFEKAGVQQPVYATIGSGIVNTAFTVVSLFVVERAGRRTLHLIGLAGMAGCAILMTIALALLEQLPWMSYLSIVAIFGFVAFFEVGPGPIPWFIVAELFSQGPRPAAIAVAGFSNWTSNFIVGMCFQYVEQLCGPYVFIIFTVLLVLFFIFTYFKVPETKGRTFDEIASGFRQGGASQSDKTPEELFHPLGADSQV
SMILES,inhibition [1] [%],inhibition [2] [%],inhibition [3] [%]
c1ccc2[nH]c(-c3ccc(-c4ccc(CNCCc5ccncc5)cc4)s3)nc2c1,8.39,5.02,2.3
CCN(CC)CCOc1ccc(Nc2ncc3cc(-c4c(Cl)cccc4Cl)c(=O)n(C)c3n2)cc1,75.8,83.3,17.9
CCc1c(CCNCCCCCCNC(C)(C)Cc2ccc3c(c2CC)OCO3)ccc(OC)c1OC,10,10.7,6.49
CCCc1cc(OC)c(CC2c3cc(O)c(Cl)cc3C(c3ccccc3)CN2C)cc1OC (stereo not drawn),7.84,1.11,3.98
COc1ccc2nccc([C@@H](O)CN3CCC(NCc4nc5c(OCc6ccccc6)cccc5[nH]4)CC3)c2c1,4.97,3.37,4.99
COc1ccc(Nc2ncc3c(-c4cccc(NC(=O)Cc5cccc(F)c5)c4)c[nH]c3n2)cc1OC,5.69,3.23,4.39
C=Cc1ccccc1C1(O)CCN(CCCCNC(=O)c2ccc(-c3ccc(C#N)cc3)cc2)CC1,1.27,1.76,-1.41
CC(C)(C)OC(=O)NCc1ccc(Nc2nnc(-c3ccc(OCC(=O)NCc4ccc(C(C)(C)C)cc4)c([N+](=O)[O-])c3)o2)cc1,2.12,1.65,-0.53
O=C(NCCN1CCOCC1)c1ccc(O)c(-c2cccc(C(F)(F)F)c2)c1,0.48,1.53,2.43
Cc1cccc2nc(-c3cccc(-c4cccc(C(=O)N5CCCCC5CN5CCC(O)C5)c4)c3)[nH]c12 (stereo not drawn),0.56,0.67,-1.67
COc1ccc(CCc2ccc(-c3c(C)[nH]c(C)c(Cl)c3=O)cc2)cc1OC,12,11,10.6
CC(C)c1sc(N2CCN(C)CC2)nc1C(=O)Nc1cccc2c1CCCC2,0.42,1.67,1.79
Fc1ccc2[nH]c(-c3cccc(-c4ccc(CNCC5CCCO5)cc4)c3)nc2c1 (stereo not drawn),1.13,-3.6,-1.42
Cc1cc(N[C@@H](Cc2ccccc2)C(=O)NCc2cccs2)nc(NCC2CCCCC2)n1,3.33,2.71,-0.41
N#CC(c1cccc(Cl)c1)c1ccc2c(C(F)(F)F)cc(C(F)(F)F)nc2n1 (stereo not drawn),9.02,7.47,6.02
c1ccc(-c2nnc(-c3ccccn3)nc2NC2CCCCC2)cc1,80,79.8,71.2
COc1ccc2c(NCCc3ccccc3)cc(-c3ccccc3)nc2c1,9.93,10.8,4.05
O=C(COC(=O)c1cccc(S(=O)(=O)N2CCc3ccccc32)c1)NNC(=O)c1cccs1,4.4,4.13,2.91
CC(CN1CCN(C)CC1)C(=O)Nc1cccc(-c2ccc(-c3nc4ccccc4[nH]3)s2)c1 (stereo not drawn),-1.1,-1.46,-3.97
O=S(=O)(NCCN1CCCC1)c1cccc(-c2cccc(CNCc3ccc(F)cc3)c2)c1,0.2,2.85,-2.32
CC(CN1CCN(C)CC1)C(=O)Nc1cccc(-c2ccc(-c3nc4cc(F)ccc4[nH]3)cc2)c1 (stereo not drawn),4.67,3.13,2.7
CC(C)(C)c1ccc(OCC(=O)NC2CCN(c3ccnc4cc(Cl)ccc34)C2)cc1 (stereo not drawn),0.64,0.05,-1.09
Fc1ccc2[nH]c(-c3ccc(-c4ccc(CNCC5CCCO5)cc4)cc3)nc2c1 (stereo not drawn),12.4,11.2,7.73
CC(Cc1ccc(COc2ccc(CC(CO)NCCc3cccc(Cl)c3)cc2)cc1)NCCc1cccc(Cl)c1 (stereo not drawn),51.7,38.4,69.3
Cc1cc(C)c(NC(=O)N[C@H]2CCN(CCCCCNC(=O)/C=C/c3ccc(Cl)c(Cl)c3)C2)c(C)c1,-0.8,-0.95,1.3
CN(C)CCCNc1ncnc2c1[nH]c1ccc(Cl)cc12,1.91,3.62,1.6

SMILES,inhibition [1] [%],inhibition [2] [%],inhibition [3] [%]
Cc1[nH]c(-c2ccc(F)cc2)cc1C(=O)NC1CCN(Cc2ccccc2)CC1,1.59,3.23,-0.98
Cc1cc(=NN=Cc2cccc(Cl)c2)c2ccccc2[nH]1,5.11,6.14,3.65
N#Cc1ccc(N2CCN(Cc3cccc(-c4ccc(-c5nc6ccccc6[nH]5)cc4)c3)CC2)nc1,6.09,3.68,-0.67
O=C(Nc1ccc(N2CCCN(Cc3cccc(F)c3)CC2)cc1)c1ccc(F)cc1,4.73,5.55,5.51
Cc1ccc(C(=O)c2oc3ccc4c(C)cc(=O)oc4c3c2C)cc1,-0.73,-0.13,0.22
Clc1ccc(Nc2nc(-c3ccccn3)cs2)nc1,67.7,27.3,22.7
CC(C)OC(=O)c1ccc(NC(=O)N[C@@H](Cc2ccc(O)cc2)C(=O)NC2CCC(CCN3C4CCC3c3ccccc34)CC2)cc1 (stereo partly drawn),3.08,2.7,2.46
CCc1ccc(NC(=O)c2ccc(CN3CCCN(Cc4cccc(C)c4)CC3)cc2)cc1,7.45,9.33,5.79
O=C(Nc1cccnc1)c1ccc(-c2cc3ccncc3cc2OC2CCNCC2)s1,2.38,2.54,2.16
COc1ccc(NC(=O)[C@H](CC(C)C)Nc2ccnc(Nc3ccccc3)n2)cc1,0.79,2.71,-0.96
O=C(Nc1cccc(-c2ccc(-c3nc4cc(F)ccc4[nH]3)s2)c1)c1cccnc1,5.68,4.85,3.13
O=S(=O)(Nc1cc2c(cc1O)CCN(C1CCC1)CC2)c1ccc(-c2ccc(F)cc2)cc1,5.67,8.27,3.1
CN(C)CCN(Cc1ccc(-c2ccc(CNCCc3ccccc3)cc2)nc1)C(=O)CCC1CCCC1,3.68,6.87,6.39
Cc1noc(C)c1-c1cccc(CNCc2cccc(-c3cccc(-c4nc5ccccc5[nH]4)c3)c2)c1,0.14,1.29,0.09
Cc1ccc(NC(=O)C(C)Sc2nnc(-c3ccccc3Br)[nH]2)cc1 (stereo not drawn),-1.5,-2.48,-0.33
N#Cc1ccc2[nH]cc(CN3CCC4(CC3)CN(CCNCc3ccccc3)C(=O)O4)c2c1,4.35,4.4,-0.76
Fc1ccc(-c2cc(NCCCn3ccnc3)nc(-c3cccnc3)n2)cc1,1.99,0.82,2.67
COc1ccc2nccc([C@@H](O)CN3CCC(NC(=O)C(c4ccccc4C)N4CCC(Cc5ccccc5)CC4)CC3)c2c1 (stereo partly drawn),1.73,1.16,2.38
O=C(Nc1ccc(Cl)cc1)c1cccc(S(=O)(=O)NC2CCN(CC3CCCCC3)CC2)c1,0.8,1.68,3.31
O=c1cc(NCCCNC2CCc3ccc(Cl)cc32)[nH]c2ccccc12 (stereo not drawn),-2.61,-0.73,1.83
O=C(Cn1c(CCc2cccc(F)c2F)nc(=O)c2cccnc21)N(Cc1ccc(-c2ccc(C(F)(F)F)cc2)cc1)C1CCN(C2CCSCC2)CC1,3.24,4.36,0.42
CCc1ccc(C2CCN(CCCCNC(=O)c3ccc(NC(=O)c4ccc(Cl)cc4)cc3)CC2)c(OC)c1,9.49,2.21,1.66
COc1ccc(C2CCN(CCCCNC(=O)c3ccc(NC(=O)c4ccc(Cl)cc4)cc3)CC2)c(C)c1,-0.79,-0.57,-2.18
c1ccc(Oc2ccc(Nc3ccnc(Nc4cccc(CNCCCN5CCOCC5)c4)n3)cc2)cc1,-3.58,-2.31,-1.79
CCN(CC)/C(=N/C(=N)NCc1ccc(Cl)cc1)NCCCCCCN/C(=N\C(=N)NCc1ccc(Cl)cc1)N(CC)CC,9.05,8.96,8.12
